Measured values published in PubChem BioAssay (EPA / NIEHS).
Results filed as inconclusive are left out. Calls of active or inactive are those of the source. The calls were made as follows, unless noted: active = hit-call score of the fitted dose curve at least 0.9, where 1 is the maximum; inactive = score below 0.9.

Key:
[1] = CEETOX_H295R_CORTISOL_noMTC: CeeTox H295R High-throughput Steroidogenesis Assay for Cortisol, maximum tolerated concentration (MTC) filtered results only (AID 2283916); details: actives raise or lower the signal
Summary of the method: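 Cortisol secretion measured by LC-MS/MS after 48 h chemical treatment (final 0.1% DMSO) of forskolin-primed (10 uM, 48 h) H295R cells; gain or loss fitted relative to DMSO, without maximum-tolerated-concentration filtering.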

[2] = CEETOX_H295R_CORTIC_noMTC: CeeTox H295R High-throughput Steroidogenesis Assay for Corticosterone (CORTIC), maximum tolerated concentration (MTC) filtered results only (AID 2283917); details: actives raise or lower the signal
Protocol: (§1) CEETOX_H295R is a cell-based, multiplexed-readout assay that uses H295R, a human adrenal gland cell line, with measurements taken at 48 hours after chemical dosing in a 96-well plate.CEETOX_H295R_CORTIC_noMTC is one of 12 assay component(s) measured or calculated from the CEETOX_H295R assay (11 hormones and 1 viability assay). It is designed to make measurements of hormone induction, a form of inducible reporter, as detected with absorbance signals by HPLC-MS-MS technology. The concentrations for these components have not been pre-filtered for the maximum tolerated concentration (MTC) based on the MTT assay (_noMTC).Data from the assay component CEETOX_H295R_CORTIC_noMTC was analyzed into 1 assay endpoint. This assay endpoint, CEETOX_H295R_CORTIC_noMTC, was analyzed with bidirectional fitting relative to DMSO as the negative control and baseline of activity. Using a type of inducible reporter, gain or loss-of-signal activity using HPLC-MS-MS was used to understand synthesis of Corticosterone in H295R cell line at 48hr of chemical exposure, without filtering concentrations for maximum tolerated concentration (MTC). To generalize the intended target to other relatable targets, this assay endpoint is annotated to the steroid hormone intended target family, where the subfamily is glucocorticoids.
(§2) Cell culture and media preparation procedures were conducted in accordance with OECD Test No. 456 guidelines, with minor modifications. H295R cells (ATCC CRL-2128) were expanded for 5 passages and frozen in batches in liquid nitrogen. […] For steroid quantification, media samples were shipped to OpAns, LLC (Durham, NC) on dry ice, and samples were thawed to room temperature prior to liquid-liquid extraction. […] Steroid hormones were separated by HPLC, eluted using a reverse phase C18 gradient with electrospray positive ionization, followed by quantification by tandem mass spectrometry (MS/MS). Data were acquired on a MassHunter Workstation Acquisition version B03.01 (Agilent Technologies, Inc.) and processed using MassHunter Quantitative Analysis for QQQ. Accuracy was determined for each hormone analyte from 3 standards to determine upper and lower limits of quantification (ULOQ and LLOQ, respectively) using a 7-point standard curve. Precision and accuracy of the extraction and quantification methods were calculated as the percent relative standard deviation (%RSD) of the spiked standards and percent spiked standard recovered, respectively. The goal was to achieve 100% accuracy (i.e., recover all spiked-in standard at quantification with minimal loss during run time) and good precision (i.e., have %RSD <15% to ensure reproducibility). Test medium was removed following chemical exposure, and cell viability was evaluated in the same wells by MTT. […]

[3] = CEETOX_H295R_DOC_noMTC: CeeTox H295R High-throughput Steroidogenesis Assay for DOC, maximum tolerated concentration (MTC) filtered results only (AID 2283918); details: actives raise or lower the signal
Summary of the method: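 11-Deoxycorticosterone secreted by human adrenal H295R cells quantified by HPLC-MS/MS after 48 h chemical exposure (0.1% DMSO), following 48 h 10 uM forskolin prestimulation. Concentrations not filtered by MTT-derived MTC; bidirectional fitting.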

[4] = CEETOX_H295R_ESTRADIOL_noMTC: CeeTox H295R High-throughput Steroidogenesis Assay for Estradiol, maximum tolerated concentration (MTC) filtered results only (AID 2283919); details: actives raise or lower the signal
Summary of the method: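 Readout: dansyl-derivatized estradiol quantified by LC-MS/MS in medium from H295R cells dosed 48 h (0.1% DMSO) following 48 h forskolin (10 uM) prestimulation. Gain or loss of signal fitted against DMSO; no MTC filtering applied.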

[5] = CEETOX_H295R_PROG_noMTC: CeeTox H295R High-throughput Steroidogenesis Assay for Progesterone (PROG), maximum tolerated concentration (MTC) filtered results only (AID 2283920); details: actives raise or lower the signal
Summary of the method: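 Progesterone secreted into medium was measured by HPLC-MS/MS after MTBE extraction, following 48 h chemical exposure (0.1% DMSO) of forskolin-prestimulated (10 uM, 48 h) H295R adrenal cells. Gain or loss fitted against DMSO; no MTC filtering.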

[6] = CEETOX_H295R_ESTRONE_noMTC: CeeTox H295R High-throughput Steroidogenesis Assay for Estrone, maximum tolerated concentration (MTC) filtered results only (AID 2283921); details: actives raise or lower the signal
Protocol: as §1, with “plate.CEETOX_H295R_ESTRONE_noMTC” for “plate.CEETOX_H295R_CORTIC_noMTC”, “CEETOX_H295R_ESTRONE_noMTC” for “CEETOX_H295R_CORTIC_noMTC”, “CEETOX_H295R_ESTRONE_noMTC,” for “CEETOX_H295R_CORTIC_noMTC,”, “Estrone” for “Corticosterone”, “estrogens.” for “glucocorticoids.”
as §2

PGR (gene 5241) [7] = target: PGR (gene 5241) (UniProt P06401); experiment: TOX21_PR_BLA_Followup_Antagonist_ratio: Tox21 HEK293 Progesterone Receptor (PR) Antagonism Beta-lactamase Follow-Up Assay, Ratio (AID 2283934; active = hit-call score of the fitted dose curve at least 0.9, where 1 is the maximum;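 also: PR-UAS-bla HEK293T cells stimulated with 1 nM R5020 agonist for 16 hr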)
Summary of the method: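 Measured in PR-UAS-bla HEK293T cells co-treated with compound and 1 nM promegestone for 16 hr; beta-lactamase ratio read after 2 h FRET substrate loading, with parallel CellTiter-Glo cytotoxicity.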

[8] = TOX21_PR_BLA_Followup_Agonist_viability: Viability Assessment in the Tox21 HEK293 Progesterone Receptor (PR) Agonism Beta-lactamase Follow-Up Assay (AID 2283935; active = hit-call score of the fitted dose curve at least 0.9, where 1 is the maximum;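 also: signal loss means lower viability so actives are cytotoxic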)
Summary of the method: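 Viability is read as CellTiter-Glo luminescence, where loss of signal indicates cytotoxicity. The cells are PR-UAS-bla HEK293T given compounds for 16 hr at 37C and 5% CO2, in the same wells used for the bla readout.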

[9] = TOX21_PR_BLA_Followup_Antagonist_viability: Viability Assessment in the Tox21 HEK293 Progesterone Receptor (PR) Antagonism Beta-lactamase Follow-Up Assay (AID 2283936; active = hit-call score of the fitted dose curve at least 0.9, where 1 is the maximum;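 also: cells exposed to compound with R5020 agonist for 16 h; hits lower the luminescence signal meaning cytotoxicity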)
Summary of the method: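 PR-UAS-bla HEK293T cells in medium with 2% charcoal-stripped FBS were treated with compounds plus R5020 for 16 hr at 37C. After the beta-lactamase read, CellTiter-Glo was added to the same wells and luminescence read after 30 min at room temperature.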

PGR (gene 5241) [10] = target: PGR (gene 5241) (UniProt P06401); experiment: TOX21_PR_BLA_Followup_Agonist_ratio: Tox21 HEK293 Progesterone Receptor (PR) Agonism Beta-lactamase Follow-Up Assay, Ratio (AID 2283933; active = hit-call score of the fitted dose curve at least 0.9, where 1 is the maximum)
Summary of the method: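 Ratio-based beta-lactamase reporter signal after 16 hr compound treatment of PR-UAS-bla HEK293T cells at 37C. Substrate loading lasted 2 hr at room temperature.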

Measured: AC50

Sequence of PGR (gene 5241) (P06401 whole entry, looked up): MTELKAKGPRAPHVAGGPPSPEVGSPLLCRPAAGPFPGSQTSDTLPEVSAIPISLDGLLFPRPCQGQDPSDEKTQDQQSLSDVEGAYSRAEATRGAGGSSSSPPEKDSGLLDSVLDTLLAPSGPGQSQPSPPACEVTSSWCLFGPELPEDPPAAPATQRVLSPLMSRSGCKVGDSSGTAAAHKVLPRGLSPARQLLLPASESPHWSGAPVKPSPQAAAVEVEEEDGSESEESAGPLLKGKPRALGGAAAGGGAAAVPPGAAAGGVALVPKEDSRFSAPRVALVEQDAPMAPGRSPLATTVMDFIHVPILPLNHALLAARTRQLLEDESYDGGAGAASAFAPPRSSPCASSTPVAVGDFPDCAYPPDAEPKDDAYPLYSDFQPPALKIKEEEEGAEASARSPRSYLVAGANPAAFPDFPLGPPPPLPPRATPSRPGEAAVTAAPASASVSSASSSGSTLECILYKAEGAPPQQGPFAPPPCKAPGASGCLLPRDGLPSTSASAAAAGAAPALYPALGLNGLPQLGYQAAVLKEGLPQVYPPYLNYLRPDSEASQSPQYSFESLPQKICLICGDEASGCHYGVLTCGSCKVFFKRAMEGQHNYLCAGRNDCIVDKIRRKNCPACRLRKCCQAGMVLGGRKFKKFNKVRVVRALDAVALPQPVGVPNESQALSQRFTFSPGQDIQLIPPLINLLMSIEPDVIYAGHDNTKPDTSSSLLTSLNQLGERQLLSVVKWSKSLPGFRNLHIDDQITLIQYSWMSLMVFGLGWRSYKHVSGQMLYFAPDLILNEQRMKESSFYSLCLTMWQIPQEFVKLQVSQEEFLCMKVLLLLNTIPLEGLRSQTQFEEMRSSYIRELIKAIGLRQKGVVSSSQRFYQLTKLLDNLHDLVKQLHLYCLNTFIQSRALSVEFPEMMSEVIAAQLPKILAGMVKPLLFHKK

CCCCOC(=O)c1ccccc1C(=O)OCCCC
inactive: [1] | [2] | [3] | [4] | [5] | [6]

CCOP(=S)(OCC)SCn1c(=O)oc2cc(Cl)ccc21
inactive: [8] | [9]
active: PGR (gene 5241) [7] 24.9 µM

CCCCC(CC)COC(=O)c1ccccc1C(=O)OCC(CC)CCCC (stereo not drawn)
inactive: [1] | [2] | [3] | [4] | [5] | [6]

N#CC(CCc1ccc(Cl)cc1)(Cn1cncn1)c1ccccc1 (stereo not drawn)
inactive: PGR (gene 5241) [10] | [8] | [9]
active: PGR (gene 5241) [7] 17.8 µM

COC(=O)N(OC)c1ccccc1COc1ccn(-c2ccc(Cl)cc2)n1
active: PGR (gene 5241) [7] 7.24 µM
inactive: [8] | [9]

C=CC1(C)OC(=O)N(c2cc(Cl)cc(Cl)c2)C1=O (stereo not drawn)
inactive: PGR (gene 5241) [7] | [8] | [9]

CON(C)C(=O)Nc1ccc(Cl)c(Cl)c1
inactive: PGR (gene 5241) [7] | [8] | [9]

OC(c1ccc(Cl)cc1)(c1cncnc1)c1ccccc1Cl (stereo not drawn)
active: [1] 2.57 µM | [2] 0.203 µM | [3] 11.4 µM | [4] 9.94 µM | [5] 2.67 µM | [6] 13.9 µM

COC(=O)c1ccccc1C(=O)OC
inactive: [1] | [2] | [3] | [4] | [5] | [6]

COc1ccc(C(c2ccc(OC)cc2)C(Cl)(Cl)Cl)cc1
inactive: [8] | [9]
active: PGR (gene 5241) [7] 6.48 µM
